An excerpt weighted towards active compounds, which were near 5.2% of everything screened.
GRIN3A LBD mod: binders of NR3A ligand-binding domain, primary screen, biophysical, differential scanning fluorimetry, uHTS. Tm shift relative to glycine control, % at 25 µM. Glutamate receptor ionotropic, NMDA 3A (GRIN3A) ligand-binding domain. 340,000 tested, 2.5% active. NR3A LBD differential scanning fluorimetry, Tm shift; 0% = protein alone, 100% = glycine-bound protein;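 active = melting temperature shift of at least 10% of the positive control shift, at one fixed dose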
esBAF inh: Bmi1 luciferase reporter increase in mESCs, primary screen, esBAF inhibitor project, mouse ES cells, Bmi1 luciferase knock-in, single point. 350,000 tested, 2% active. 24 h; 100% = twice the neutral-well signal. reporter increase, % at 12.5 µM. AID 602393, 2012; in the data active = activation above about 40%; inconclusive = no clear call, values can overlap the other calls;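 also: 0% = median of the plate's neutral control wells and 100% = double that signal; a rise in the Bmi1 reporter signal indicates esBAF inhibition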
NadD block: inhibitors of S. aureus NadD, primary screen, biochemical, colorimetric, uHTS. AID 602399, 2012. Nicotinate-nucleotide adenylyltransferase NadD (Staphylococcus aureus N315). inhibition, % at 20 µM. purified NadD enzyme, colorimetric absorbance read-out. 360,000 tested, 0.78% active; in the data active = inhibition above about 26%
SMARCA2 activ: SMARCA2 (BRM) function activators, primary screen, cell-based, luminescence, high throughput; MG213 cells, MMTV-luciferase reporter, dexamethasone, overnight; activation, % at 9.1 µM; 370,000 tested, 1% active; in the data active = activation above about 7.8%;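 also: 0% = vehicle wells and 100% = reference activator wells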
Vif imaging: HIV Vif self-association inhibitors, primary screen, imaging, HEK293T, single point. HEK293T cells, Vif self-association by quenched fluorescence, 24 h. 340,000 tested, 0.35% active. inhibition, % at 7.49 µM. AID 602346, 2012; in the data active = inhibition above about 50%, passing the limit was not always enough; inconclusive = no clear call, values can overlap the other calls; inactive = below about 31%
SKN-1 block: suppressors of acrylamide-induced Pgst-4::GFP reporter in worms, primary screen, SKN-1 inhibitor project, whole organism, uHTS, GFP/RFP fluorescence ratio, strain VP596; C. elegans VP596 Pgst-4::GFP/RFP ratio, 24 h; inhibition, % at 21.8 µM; 360,000 tested, 0.49% active;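 active = interference check ratio from 0.5 to 1.5 plus GFP to RFP signal ratio inhibition reaching or exceeding a fixed threshold, cut at about 30% in these data, passing the limit was not always enough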
NadD conf: inhibitors of S. aureus NadD, confirmation, biochemical, colorimetric, single concentration; shares compounds with NadD block; purified S. aureus NadD, colorimetric enzyme assay; inhibition, % at 20 µM; 2,000 tested, 13% active; in the data active = inhibition mostly above about 42%, no sharp cut-off; inactive = mostly below about 42%
* marks the source's active call; other numbers are inactive results.

Screening Cc1ccc(C2(c3ccc(C)cc3)CC2C(=O)Nc2ccc([N+](=O)[O-])cc2O)cc1 (stereo unspecified) returned GRIN3A LBD mod 0.5, esBAF inh -32.0, NadD block 47.5*, SMARCA2 activ -7.8, Vif imaging -21.2, SKN-1 block -0.5 and NadD conf 43.4.
CN(C)CC(=O)Nc1ccc2c(c1)[C@H]1C[C@@H](CC(=O)NCc3ccncc3)O[C@@H](CO)[C@H]1O2 was read as esBAF inh 0.5.
O=C(c1ccc2c(=O)n(Cc3ccco3)c(=S)[nH]c2c1)N1CCN(c2ccccc2)CC1 was read as GRIN3A LBD mod 1.7, NadD block 28.0*, SMARCA2 activ -0.4, Vif imaging -3.7, SKN-1 block 3.9 and NadD conf 23.7.
C[C@@H]1CN([C@H](C)CO)C(=O)c2cc(NC(=O)C3CCCCC3)ccc2O[C@@H]1CN(C)S(=O)(=O)c1ccccc1 was read as esBAF inh -4.9.
For O=C(Cc1cccc2ccccc12)Nc1ccc(-c2cc3ccccc3oc2=O)cc1 the results were GRIN3A LBD mod 0.9, esBAF inh 1.0, NadD block 31.5*, SMARCA2 activ -8.7, Vif imaging -10.9, SKN-1 block 13.4 and NadD conf 13.5.
`CN(C)c1ccc(C(=O)C=Cc2ccc([N+](=O)[O-])cc2)cc1` gave esBAF inh 11.5, NadD block 5.2, SMARCA2 activ -5.6, Vif imaging 1.9 and SKN-1 block -7.9.
Screening Cc1ccc(C)n1NC(=O)c1ccc(Cl)cc1Cl returned GRIN3A LBD mod 0.9, esBAF inh -7.7, NadD block 33.7*, SMARCA2 activ -1.4, Vif imaging -3.9, SKN-1 block 1.1 and NadD conf 26.6.
For O=c1[nH]c(C2CCN(S(=O)(=O)c3ccc(C(F)(F)F)cc3)CC2)nc2c1nnn2Cc1cccc(F)c1 the results were GRIN3A LBD mod 8.6, esBAF inh -5.8, NadD block 31.3*, SMARCA2 activ -1.4, Vif imaging -13.9, SKN-1 block -6.6 and NadD conf 20.4.
Screening O=C(/C=C/c1ccco1)c1ccc(NC(=O)C23CC4CC(CC(C4)C2)C3)cc1 returned GRIN3A LBD mod 3.3, esBAF inh -0.1, NadD block 32.8*, SMARCA2 activ -2.5, Vif imaging -7.5, SKN-1 block 14.8 and NadD conf 11.4.
Screening COc1ccc(N2CCN(C(CNC(=O)c3ccc4c(c3)OCO4)c3cccnc3)CC2)cc1 (stereo unspecified) returned GRIN3A LBD mod 0.5, esBAF inh -1.3, NadD block -4.0, SMARCA2 activ 1.8, Vif imaging 0.3 and SKN-1 block -9.4.
CCNC(=O)[C@H]1[C@H](CO)[C@H]2Cn3c(ccc(/C=C/c4ccccc4)c3=O)[C@H]2N1C(C)=O was read as esBAF inh -4.8.
O=C(NCC[C@@H]1CC[C@@H](NC(=O)C2CCCCC2)[C@H](CO)O1)Nc1ccc(Cl)cc1 was read as esBAF inh 39.7.
`COc1cccc(C2c3c(-c4cc(Cl)c(C)cc4O)n[nH]c3C(=O)N2Cc2cccnc2)c1` (stereo unspecified) gave GRIN3A LBD mod -5.4, esBAF inh 2.2, NadD block 47.1*, SMARCA2 activ -0.1, Vif imaging -1.7, SKN-1 block 10.8 and NadD conf 43.4*.
O=C1C(Cc2ccccc2)Nc2ncnc(N3CCN(c4ccccc4)CC3)c2N1Cc1ccc(Cl)cc1 (stereo unspecified) was read as GRIN3A LBD mod -2.6, esBAF inh 3.0, NadD block 41.3*, SMARCA2 activ -0.5, Vif imaging -3.4, SKN-1 block -1.9 and NadD conf 9.4.
`O=C(Nc1ccc(N2C(=O)C3C4C=CC(C4)C3C2=O)cc1)Nc1nncs1` (stereo unspecified) gave GRIN3A LBD mod -7.4, esBAF inh 1.7, NadD block 2.5, SMARCA2 activ 6.6, Vif imaging 10.8 and SKN-1 block 14.0.
C=CCn1c(-c2ccc(OC)cc2)nc2nc3ccccc3nc21 was read as GRIN3A LBD mod 2.6, NadD block 6.6, SMARCA2 activ 5.4, Vif imaging 0.4 and SKN-1 block -3.9.
C[C@H]1CN([C@@H](C)CO)C(=O)c2cccc(NS(=O)(=O)c3ccccc3)c2O[C@@H]1CN(C)Cc1ccncc1 was read as esBAF inh -1.6.
Screening Nc1nonc1-n1nnc(C(=O)N/N=C/c2ccc(OCc3ccccc3)cc2)c1CNc1ccccc1 returned GRIN3A LBD mod 31.2*, esBAF inh 14.8, NadD block 39.2*, SMARCA2 activ -0.9, Vif imaging -1.4, SKN-1 block 22.0 and NadD conf 0.6.
`O=C1NC[C@H](Cc2ccccc2)N(C[C@@H]2CCCN2C[C@H](Cc2ccccc2)N2C[C@H](Cc3ccc(O)cc3)N(CCc3ccccc3)C(=O)C2=O)C1=O` gave NadD block 44.0*, SMARCA2 activ 5.9, SKN-1 block 0.1 and NadD conf 48.9*.
Screening CC[C@H](C)/C=C(C)/C=C/C(=O)Cc1cc(O)c(C)c(O)c1C=O returned GRIN3A LBD mod -3.2, esBAF inh 5.5, NadD block 33.2*, SMARCA2 activ 0.3, Vif imaging -1.8, SKN-1 block 33.9 and NadD conf 13.6.
`O=C(NNc1nc(-c2ccccc2)c2cc(Br)ccc2n1)c1ccc(S(=O)(=O)N2CCCCC2)cc1` gave GRIN3A LBD mod 7.6, NadD block 36.5*, SMARCA2 activ -1.6, Vif imaging -1.5, SKN-1 block 4.1 and NadD conf 25.1.

High-throughput results (PubChem BioAssay)
